Several values for one entry are separate records, joined by “and”; a condition that tells them apart may be missing. Equal entries are not always repeated. Results filed as inconclusive are left out. Activity calls are given as the source filed them. Unless noted, the call rests on the fitted dose curve.

The results in this text go back to PubChem BioAssay (NCATS).

The target in assay [1] is Glucocorticoid receptor (Homo sapiens) (UniProt P04150). Description: qHTS assay for small molecule agonists of glucocorticoid receptor signaling (AID 588532; active means well fitted curve in the direction sought with a large enough effect in the signal ratio, with a control signal flat; the % refers to the signal ratio;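 further: 100% = dexamethasone at 0.1 µM and 0% = DMSO only wells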). The following applies: HeLa MMTV-bla, beta-lactamase ratio, agonist, 18 h; activation: stronger effect = higher value, percent of dexamethasone control, DMSO zero. The method in brief: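 Titration series, up to 92 uM, applied to GRE-bla HeLa cells for 18 h at 37 C. Detection by CCF4 FRET substrate after 2 h at RT.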
Sequence of Glucocorticoid receptor (Homo sapiens) (P04150 whole entry, looked up): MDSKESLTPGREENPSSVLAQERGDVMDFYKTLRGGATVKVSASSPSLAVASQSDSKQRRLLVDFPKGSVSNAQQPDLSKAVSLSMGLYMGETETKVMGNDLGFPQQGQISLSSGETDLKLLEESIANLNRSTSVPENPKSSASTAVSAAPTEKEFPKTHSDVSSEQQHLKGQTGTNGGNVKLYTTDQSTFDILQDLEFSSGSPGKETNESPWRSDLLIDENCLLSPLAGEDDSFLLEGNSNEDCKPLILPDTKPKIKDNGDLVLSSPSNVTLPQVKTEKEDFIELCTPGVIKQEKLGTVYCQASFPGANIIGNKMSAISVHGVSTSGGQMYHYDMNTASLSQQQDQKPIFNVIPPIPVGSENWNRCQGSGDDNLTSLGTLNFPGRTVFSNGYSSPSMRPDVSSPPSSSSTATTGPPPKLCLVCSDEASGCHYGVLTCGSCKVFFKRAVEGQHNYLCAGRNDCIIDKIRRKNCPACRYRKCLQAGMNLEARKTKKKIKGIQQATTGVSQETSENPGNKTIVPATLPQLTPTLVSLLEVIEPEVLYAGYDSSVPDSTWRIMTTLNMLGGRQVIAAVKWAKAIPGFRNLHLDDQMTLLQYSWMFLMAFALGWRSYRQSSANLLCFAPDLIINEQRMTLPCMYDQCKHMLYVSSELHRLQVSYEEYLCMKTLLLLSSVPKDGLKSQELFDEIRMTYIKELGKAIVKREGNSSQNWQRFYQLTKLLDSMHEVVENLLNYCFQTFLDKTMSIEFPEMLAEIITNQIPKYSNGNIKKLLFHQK
For orientation: qHTS replaces the single test concentration by a dilution series.

Assay [2] has the same target. Description: qHTS assay for small molecule antagonists of glucocorticoid receptor signaling (AID 588533; active means well fitted inhibition curve with a large enough effect in the signal ratio, with a control signal flat, not every such curve was filed as active; the % refers to the signal ratio;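 further: cells stimulated with 2 nM dexamethasone as agonist; on the % scale 0 is the no-effect control and ±100 the full control effect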). The method in brief: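 Antagonist-mode qHTS: compound titrations added to GRE-bla HeLa cells, then dexamethasone 2 nM final; 18 h, 37 C. CCF4 FRET fluorescence normalized to dexamethasone and DMSO; IC50 from Hill fit.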
Assay [3] is described as follows: qHTS assay for small molecule antagonists of peroxisome proliferator-activated receptor delta signaling (AID 588535; active means well fitted inhibition curve with a large enough effect in the signal ratio, with a control signal flat, not every such curve was filed as active; the % refers to the signal ratio;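 on max response: cells co-treated with a PPAR-delta agonist as stimulator during compound exposure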). The following applies: HEK293T PPARd-UAS-bla, beta-lactamase FRET ratio, 18 h; 460 nm channel. The method in brief:
(§1)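 Inhibition of PPAR-delta response element-driven beta-lactamase expression is measured in HEK293T cells exposed to a compound titration series for 18 hrs at 37 C. Half-maximal inhibition comes from Hill equation fitting.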

The target of assay [4] is Peroxisome proliferator-activated receptor delta (Homo sapiens) (UniProt Q03181). Described as above. The method in brief: as §1
Sequence of Peroxisome proliferator-activated receptor delta (Homo sapiens) (Q03181 whole entry, looked up): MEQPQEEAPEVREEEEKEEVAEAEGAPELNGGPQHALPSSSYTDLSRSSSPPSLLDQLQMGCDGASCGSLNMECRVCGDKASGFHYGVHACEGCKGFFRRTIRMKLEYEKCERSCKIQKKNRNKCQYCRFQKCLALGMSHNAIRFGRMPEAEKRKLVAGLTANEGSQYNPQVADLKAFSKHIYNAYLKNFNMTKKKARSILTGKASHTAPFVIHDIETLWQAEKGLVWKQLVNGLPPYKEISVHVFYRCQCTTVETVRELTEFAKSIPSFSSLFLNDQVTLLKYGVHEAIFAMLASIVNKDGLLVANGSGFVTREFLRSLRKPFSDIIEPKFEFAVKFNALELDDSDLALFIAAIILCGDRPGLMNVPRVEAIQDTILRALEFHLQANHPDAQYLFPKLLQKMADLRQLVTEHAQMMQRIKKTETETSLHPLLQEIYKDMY
Assay [5] has as its target Peroxisome proliferator-activated receptor gamma (Homo sapiens) (UniProt P37231). Description: qHTS assay for small molecule agonists of peroxisome proliferator-activated receptor gamma signaling (AID 588536; active means well fitted curve in the direction sought with a large enough effect in the signal ratio, with a control signal flat, not every such curve was filed as active; the % refers to the signal ratio;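 further: 0% = DMSO basal wells and 100% = rosiglitazone at 2 µM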). Summed up:
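Using GeneBLAzer HEK293 cells, response was quantified by CCF4 fluorescence and normalized between basal DMSO (0%) and rosiglitazone 2 uM (100%); curves yielded half-maximal stimulation concentration and efficacy.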

The target of assay [6] is Thyroid hormone receptor beta (Homo sapiens) (UniProt P10828). Description: qHTS assay for small molecule agonists of thyroid hormone receptor beta signaling (AID 588545).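 Further: 0% = DMSO only and 100% = 10 nM T3.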 The method in brief: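 TR-UAS-bla-GripTite HEK 293 cells in medium with 2% charcoal/dextran FBS, 0.1 mM NEAA and 1 mM sodium pyruvate were treated with titrated compounds for 18 hrs at 37 C. Beta-lactamase reporter was read with CCF4 dye (ex 405, em 460/530 nm); EC50 from Hill fits.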
Sequence of Thyroid hormone receptor beta (Homo sapiens) (P10828 whole entry, looked up): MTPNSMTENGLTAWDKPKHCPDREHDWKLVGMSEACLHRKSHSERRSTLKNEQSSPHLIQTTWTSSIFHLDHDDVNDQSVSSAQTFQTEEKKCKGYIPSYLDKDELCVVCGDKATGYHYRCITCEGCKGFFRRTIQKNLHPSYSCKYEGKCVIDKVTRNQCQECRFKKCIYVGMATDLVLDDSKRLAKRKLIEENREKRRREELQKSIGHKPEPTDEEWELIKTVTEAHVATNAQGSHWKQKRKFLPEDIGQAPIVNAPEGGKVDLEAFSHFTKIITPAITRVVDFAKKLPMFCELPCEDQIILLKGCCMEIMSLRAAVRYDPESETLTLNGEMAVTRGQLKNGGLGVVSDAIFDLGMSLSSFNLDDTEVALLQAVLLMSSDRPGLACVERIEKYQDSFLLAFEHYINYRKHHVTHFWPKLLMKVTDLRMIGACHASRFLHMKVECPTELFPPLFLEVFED

Assay [7] has the same target. Description: qHTS assay for small molecule antagonists of thyroid hormone receptor beta signaling (AID 588547; active means well fitted inhibition curve with a large enough effect in the signal ratio, with a control signal flat, not every such curve was filed as active; the % refers to the signal ratio;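 further: cells stimulated with 0.4 nM T3 agonist during compound exposure; series mostly up to about 77 µM; on the % scale 0 is the no-effect control and ±100 the full control effect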). The following applies: TR-UAS-bla HEK293, beta-lactamase ratio, antagonist mode, 18 h. The method in brief: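 TR-UAS-bla GripTite HEK293 cells in 2% charcoal/dextran FBS medium were preincubated 4 h at 37 C, given compound (0.59 nM to 92 uM) plus 0.4 nM T3 (final) for 18 h, then CCF4 for 2 h at RT; Hill fit gave IC50.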

Assay [8] is described as follows: qHTS assay for small molecule activators of the p53 signaling pathway (AID 651743; active means well fitted activation curve with a large enough effect in the signal ratio, not every such curve was filed as active; the % refers to the signal ratio; further: series mostly up to about 92 µM; % of control where 0% means no effect). The following applies: HCT-116 p53RE-bla, beta-lactamase FRET ratio, 16 h; activation: stronger effect = higher value. The method in brief: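 Agonist-mode quantitative HTS in HCT-116 cells carrying a p53-response-element beta-lactamase reporter; 16 h compound treatment at 37 C, then FRET substrate loading for 2 h at room temperature and fluorescence read.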

The nature of assay [9]: qHTS assay for small molecule activators of the nuclear factor-kappa B (NF-kB) signaling pathway (AID 651749; active means well fitted activation curve with a large enough effect in the signal ratio; the % refers to the signal ratio; further: series mostly up to about 77 µM; % of control where 0% means no effect). The following applies: NF-kB-bla ME-180 cells, beta-lactamase FRET ratio, 16 h; activation: stronger effect = higher value. The method in brief: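 Human ME-180 cervical cells with an NF-kB-bla construct; compounds added via 23 nL pin transfer, DMSO as vehicle; incubation 16 hr. Reporter activity measured by FRET disruption.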

Assay [10] is described as follows: qHTS assay for environmental chemicals that activate the Aryl hydrocarbon Receptor (AhR) signaling pathway (AID 651777; active means well fitted curve in the direction sought with a large enough effect; an effect the other way counts as inactive or inconclusive; further: % of control where 0% means no effect; nearly all actives have a fitted effect of over 15% in size). The following applies: 1A2-DRE human hepatoma cells, luciferase, 24 h; activation: stronger effect = higher value. The method in brief:
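AhR activation is scored as a rise in luciferase from a stable DRE–CYP1A2 promoter construct in human hepatoma cells. Treatment lasts 24 hr at 37 C; detection uses One-Glo after 30 min at room temperature.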

The target of assay [11] is Peroxisome proliferator-activated receptor alpha (Homo sapiens) (UniProt Q07869). The assay is described as follows: qHTS assay for small molecule agonists of the peroxisome proliferator-activated receptor alpha (PPARalpha) signaling pathway (AID 651778; active means well fitted curve in the direction sought with a large enough effect; an effect the other way counts as inactive or inconclusive; further: potency means the concentration at half of the fitted maximal effect; on max response: % of control where 0% means no effect). The following applies: PathHunter PPARalpha complementation, chemiluminescence, 6 h; max response: stronger effect = higher value. Summed up:
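Cells plated at 2,000/well and held overnight at 37 C, 5% CO2, then compound added by pin tool for 6 hr; after PathHunter detection reagent and 60 min at room temperature, chemiluminescence from enzyme complementation was read.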

Assay [12] can be described thus: qHTS assay for small molecule agonists of the antioxidant response element (ARE) signaling pathway measured by Nrf2-dependant transcriptional activity (AID 720636; active means well fitted curve in the direction sought with a large enough effect in the repeat runs; an effect the other way counts as inactive or inconclusive; further: potency means the concentration at half of the fitted maximal effect;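 on activation: HepG2 cells with an ARE-driven luciferase reporter; % of control where 0% means no effect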). The method in brief:
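First, ARE-luc HepG2 cells attached for 6 hr at 37 C in 1% dialyzed FBS medium. Next, compound or DMSO was added and incubated 16 hr. Finally, ONE-Glo reagent was added and luminescence measured after 30 min.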

A short description of assay [13]: qHTS assay for small molecule agonists of the antioxidant response element (ARE) signaling pathway measured by Nrf2-dependant transcriptional activity - cell viability counter screen (AID 720653; active means well fitted curve in the direction sought with a large enough effect in the repeat runs; an effect the other way counts as inactive or inconclusive; further: on the % scale 0 is the no-effect control and ±100 the full control effect). The following applies: ARE-bla HepG2 viability, CellTiter-Glo ATP luminescence, 16 h; max response: stronger effect = lower value. Summed up:
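ARE-bla HepG2 cells (2,000/well) rested 5 hrs at 37C/5% CO2, then exposed to compounds in DMSO for 16 hrs. Viability was read in the same wells as intracellular ATP by luminescence, 30 min at room temperature after reagent addition.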

Assay [14] can be described thus: qHTS assay for cell viability of HEK293 cells (AID 743288; active means well fitted curve in the direction sought with a large enough effect; an effect the other way counts as inactive or inconclusive; further: on the % scale 0 is the no-effect control and ±100 the full control effect; nearly all actives have a fitted effect of over 50% in size). The following applies: ATP luminescence (CellTiter-Glo), 18 h; max response: stronger effect = lower value. The method in brief:
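After 18 h compound exposure at 37 C, parental HEK293 cells (2,000/well) are lysed with CellTiter-Glo and luminescence is read following 30 min at room temperature.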

A short description of assay [15]: qHTS assay for cell viability of the p53RE-bla HCT-116 cell line (AID 743292; active means well fitted curve in the direction sought with a large enough effect; an effect the other way counts as inactive or inconclusive; further: on the % scale 0 is the no-effect control and ±100 the full control effect; nearly all actives have a fitted effect of over 55% in size). Summed up: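 Quantitative high-throughput format: compounds in DMSO were pinned onto p53RE-bla HCT-116 cells (4,000/well) and incubated 16 h at 37 C. Total intracellular ATP, read by CellTiter-Glo luminescence, reflects viable cell number.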
The target in assay [16] is Nuclear receptor subfamily 1 group I member 2 (Rattus norvegicus) (UniProt Q9R1A7). Description: qHTS assay for small molecule activators of the rat pregnane X receptor (rPXR) signaling pathway (AID 651751; call rule not given here; further: 0% is about no effect). The following applies: rPXR reporter cells, luciferase (One-Glo), 24 h.
Sequence of Nuclear receptor subfamily 1 group I member 2 (Rattus norvegicus) (Q9R1A7 whole entry, looked up): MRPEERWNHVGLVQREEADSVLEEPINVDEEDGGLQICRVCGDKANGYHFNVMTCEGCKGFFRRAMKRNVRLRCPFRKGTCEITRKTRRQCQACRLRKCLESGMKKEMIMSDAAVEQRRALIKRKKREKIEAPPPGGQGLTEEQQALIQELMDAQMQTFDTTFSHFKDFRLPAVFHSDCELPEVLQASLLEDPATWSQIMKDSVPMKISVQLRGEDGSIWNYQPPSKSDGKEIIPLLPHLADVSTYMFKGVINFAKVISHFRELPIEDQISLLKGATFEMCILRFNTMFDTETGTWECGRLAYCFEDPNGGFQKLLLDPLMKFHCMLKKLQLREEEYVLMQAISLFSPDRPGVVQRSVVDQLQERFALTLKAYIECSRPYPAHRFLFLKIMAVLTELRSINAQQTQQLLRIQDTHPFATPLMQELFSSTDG
Assay [17] concerns the target Peroxisome proliferator-activated receptor delta (Homo sapiens) (UniProt Q03181). The assay is described as follows: qHTS assay for small molecule agonists of peroxisome proliferator-activated receptor delta signaling (AID 588534).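 Further: 0% = DMSO basal wells and 100% = positive control agonist at 10 µM.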 The method in brief:
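Agonist-mode beta-lactamase reporter readout (CCF4 dye, 2 h at RT) after 18 h at 37 °C exposure to a titration; Hill-equation fitting gave EC50 and maximal response.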

Assay [18] concerns the target Peroxisome proliferator-activated receptor gamma (Homo sapiens) (UniProt P37231). The assay is described as follows: qHTS assay for small molecule antagonists of peroxisome proliferator-activated receptor gamma signaling (AID 588537; active means well fitted inhibition curve with a large enough effect in the signal ratio, with a control signal flat, not every such curve was filed as active; the % refers to the signal ratio;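 further: reporter cells co-stimulated with 50 nM rosiglitazone agonist during compound treatment; % of control where 0% means no effect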). The method in brief: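 Compounds are tested as concentration series for inhibition of rosiglitazone-driven (50 nM) reporter expression in GeneBLAzer PPAR-gamma-UAS-bla HEK293 cells. After 16 h at 37 C, CCF4 substrate is added for 2 h at room temperature and blue/green fluorescence is measured.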

Assay [19] addresses Vitamin D3 receptor (Homo sapiens) (UniProt P11473). Description: qHTS assay for small molecule antagonists of vitamin D receptor signaling (AID 588541).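 Further: receptor activated by calcitriol during compound treatment; series mostly up to about 77 µM; on the % scale 0 is the no-effect control and ±100 the full control effect.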 Summed up:
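VDR-UAS-bla HEK293T cells (2000/well, 2% charcoal-stripped FBS) were treated with titrated compounds plus 1-alpha,25-dihydroxyvitamin D3 (50 nM or 3 nM final) for 16 h at 37 C. CCF4 beta-lactamase fluorescence was read; Hill fits gave IC50.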

For assay [20] the target is unchanged. The assay is described as follows: qHTS assay for small molecule agonists of vitamin D receptor signaling (AID 588543).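 Further: 0% = DMSO basal and 100% = reference agonist control.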 Summed up: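 GeneBLAzer VDR-UAS-bla HEK293T cells in 2% charcoal-stripped FBS medium were dosed with compound titrations for 16 h at 37 °C; CCF4 β-lactamase readout (405 nm ex, 460/530 nm em). EC50 and efficacy from Hill fits, normalized to 50 nM calcitriol (100%) and DMSO (0%).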

Assay [21] in a line: qHTS assay for small molecule antagonists of retinoid X receptor alpha signaling (AID 588546; active means well fitted inhibition curve with a large enough effect in the signal ratio, with a control signal flat, not every such curve was filed as active; the % refers to the signal ratio). The following applies: HEK293T RXRa-UAS-bla, beta-lactamase ratio, antagonist mode; measured here: W530 green channel, cytotoxicity proxy. Summed up:
(§2)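 Beta-lactamase reporter inhibition, read as CCF4 fluorescence ratio (ex 405, em 460/530 nm) after 2 h at RT. HEK293T UAS-bla cells, 2500/well, were stimulated with 9-cis-RA at 500 or 100 nM final alongside test compound for 18 h at 37 C.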

Assay [22] in a line: qHTS assay for small molecule activators of the human pregnane X receptor (PXR) signaling pathway (AID 720659; call rule not given here; further: 0% is about no effect).
Assay [23] addresses Retinoic acid receptor RXR-alpha (Homo sapiens) (UniProt P19793). Description: qHTS assay for small molecule agonists of retinoid X receptor alpha signaling (AID 588544).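 Further: 0% = DMSO basal wells and 100% = reference agonist.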
For assay [24] the target is unchanged. Description: qHTS assay for small molecule antagonists of retinoid X receptor alpha signaling (AID 588546). The following applies: HEK293T RXRa-UAS-bla, beta-lactamase ratio, antagonist mode. Summed up: as §2
The nature of assay [25]: qHTS assay for small molecule agonists of the antioxidant response element (ARE) signaling pathway (AID 651741; active means well fitted activation curve with a large enough effect in the signal ratio; the % refers to the signal ratio; further: potency means the concentration at half of the fitted maximal effect). Summed up:
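Reporter: beta-lactamase under ARE, stably in HepG2. Exposure: 16 h, 37 C, compounds delivered in DMSO by pin tool after 5 h cell preincubation. Readout: FRET substrate fluorescence after 2 h at RT.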

A short description of assay [26]: MultiTox-Fluor Cytotoxicity Assay - LYMP1-001 - Live Cells (AID 947; active means well fitted curve in the direction sought with a large enough effect; an effect the other way counts as inactive or inconclusive;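 further: 0% = DMSO only and full inhibition = tetraoctylammonium bromide control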).
For assay [27], the target named is Bile acid receptor (Homo sapiens) (UniProt Q96RI1). The assay is described as follows: qHTS assay for small molecule agonists of farnesoid X receptor signaling (AID 588527).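 Further: series mostly up to about 77 µM; 0% = vehicle basal and 100% = reference agonist.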 The following applies: HEK293T FXR-UAS-bla, beta-lactamase ratio, 16 h; activation: stronger effect = higher value. The method in brief: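 Quantitative HTS used FXR-UAS-bla HEK293T cells with 16 h compound incubation at 37 C. EC50 values came from concentration-response curves normalized to chenodeoxycholic acid.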
Sequence of Bile acid receptor (Homo sapiens) (Q96RI1 whole entry, looked up): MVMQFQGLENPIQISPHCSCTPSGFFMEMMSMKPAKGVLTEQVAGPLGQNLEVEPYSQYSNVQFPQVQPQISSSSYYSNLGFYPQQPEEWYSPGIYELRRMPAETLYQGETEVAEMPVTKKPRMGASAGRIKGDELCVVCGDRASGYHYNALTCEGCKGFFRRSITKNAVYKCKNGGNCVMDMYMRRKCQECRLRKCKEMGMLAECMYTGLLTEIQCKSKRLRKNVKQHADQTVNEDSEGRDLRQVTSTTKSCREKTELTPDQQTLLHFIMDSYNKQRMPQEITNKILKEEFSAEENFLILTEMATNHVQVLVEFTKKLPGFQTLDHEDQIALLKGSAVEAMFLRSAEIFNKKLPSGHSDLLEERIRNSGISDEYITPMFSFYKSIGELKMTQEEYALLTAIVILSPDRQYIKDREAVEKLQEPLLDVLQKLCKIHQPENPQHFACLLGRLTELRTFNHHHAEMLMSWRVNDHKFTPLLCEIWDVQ

Sequence of Vitamin D3 receptor (Homo sapiens) (P11473 whole entry, looked up): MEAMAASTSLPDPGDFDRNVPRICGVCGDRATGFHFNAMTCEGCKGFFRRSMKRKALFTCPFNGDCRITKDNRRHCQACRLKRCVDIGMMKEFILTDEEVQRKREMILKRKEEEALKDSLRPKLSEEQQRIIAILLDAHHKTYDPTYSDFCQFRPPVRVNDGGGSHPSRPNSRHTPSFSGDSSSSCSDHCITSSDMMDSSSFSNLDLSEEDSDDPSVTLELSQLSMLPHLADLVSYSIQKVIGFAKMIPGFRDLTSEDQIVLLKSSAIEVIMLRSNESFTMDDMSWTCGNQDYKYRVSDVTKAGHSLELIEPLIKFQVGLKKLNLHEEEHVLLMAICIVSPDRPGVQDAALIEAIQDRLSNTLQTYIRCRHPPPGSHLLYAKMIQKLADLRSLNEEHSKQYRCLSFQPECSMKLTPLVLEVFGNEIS
Sequence of Retinoic acid receptor RXR-alpha (Homo sapiens) (P19793 whole entry, looked up): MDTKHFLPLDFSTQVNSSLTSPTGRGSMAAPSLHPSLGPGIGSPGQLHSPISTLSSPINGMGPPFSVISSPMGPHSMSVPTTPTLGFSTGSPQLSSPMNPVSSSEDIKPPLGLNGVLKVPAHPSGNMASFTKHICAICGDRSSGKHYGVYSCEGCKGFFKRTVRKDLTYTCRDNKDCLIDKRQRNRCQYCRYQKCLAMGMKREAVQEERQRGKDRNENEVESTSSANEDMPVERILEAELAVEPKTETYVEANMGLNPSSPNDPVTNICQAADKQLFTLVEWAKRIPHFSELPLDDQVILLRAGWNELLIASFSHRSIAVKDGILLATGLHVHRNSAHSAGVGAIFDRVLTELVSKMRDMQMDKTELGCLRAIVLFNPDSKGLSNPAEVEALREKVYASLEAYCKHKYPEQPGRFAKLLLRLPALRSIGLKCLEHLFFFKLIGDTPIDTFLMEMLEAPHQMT
Sequence of Peroxisome proliferator-activated receptor alpha (Homo sapiens) (Q07869 whole entry, looked up): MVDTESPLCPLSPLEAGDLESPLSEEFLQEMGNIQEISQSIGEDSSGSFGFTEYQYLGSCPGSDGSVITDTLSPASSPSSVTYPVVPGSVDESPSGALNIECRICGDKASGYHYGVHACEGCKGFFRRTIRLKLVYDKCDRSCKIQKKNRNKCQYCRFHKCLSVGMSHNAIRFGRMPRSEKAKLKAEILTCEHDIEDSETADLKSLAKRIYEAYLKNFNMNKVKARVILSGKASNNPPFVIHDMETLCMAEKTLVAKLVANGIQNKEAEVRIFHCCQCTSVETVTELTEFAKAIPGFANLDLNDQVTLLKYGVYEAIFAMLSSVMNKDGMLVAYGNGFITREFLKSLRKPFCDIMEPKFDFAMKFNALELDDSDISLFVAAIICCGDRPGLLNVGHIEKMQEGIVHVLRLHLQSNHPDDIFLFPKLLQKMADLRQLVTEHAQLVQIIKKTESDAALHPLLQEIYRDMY
Sequence of Peroxisome proliferator-activated receptor gamma (Homo sapiens) (P37231 whole entry, looked up): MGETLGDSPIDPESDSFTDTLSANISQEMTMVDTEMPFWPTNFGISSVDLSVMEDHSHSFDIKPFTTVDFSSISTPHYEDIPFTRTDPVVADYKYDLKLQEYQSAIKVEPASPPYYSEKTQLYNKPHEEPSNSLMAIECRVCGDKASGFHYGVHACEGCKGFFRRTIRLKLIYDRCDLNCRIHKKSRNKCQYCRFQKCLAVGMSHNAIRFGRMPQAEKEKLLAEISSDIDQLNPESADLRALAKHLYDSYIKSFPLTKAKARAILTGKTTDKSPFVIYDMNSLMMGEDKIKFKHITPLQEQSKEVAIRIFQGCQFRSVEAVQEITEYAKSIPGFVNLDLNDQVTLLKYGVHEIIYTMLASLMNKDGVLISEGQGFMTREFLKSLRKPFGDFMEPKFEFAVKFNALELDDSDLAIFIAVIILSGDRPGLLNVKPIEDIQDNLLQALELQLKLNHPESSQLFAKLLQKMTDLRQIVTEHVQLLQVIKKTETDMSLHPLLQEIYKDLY

Take `CCOC(=O)C(C)OC(=O)c1cc(Oc2ccc(C(F)(F)F)cc2Cl)ccc1[N+](=O)[O-]` (stereo not drawn): the activation in assay [1] is 2.93% (inactive); in [8] it was 0.27% (inactive); in [9] it was 0.301% (inactive); in assay [10], 4.56% (inactive). Moreover, the Potency result in [2], in assay [4], in assay [5], in [6], in [12] and in assay [15] was “inactive” throughout. Further, the max response in assay [3] is 34.5%; in [13], -9.47% (inactive); in assay [14] it was -22.9% (inactive); in [16], 4.28% (inactive). The activity change % (negative = inhibition) in assay [7] was 11.5% (inactive). In assay [11], the Potency is 35.5 µM (active).
Turning to `CCOP(=S)(OCC)OC(Cl)C(Cl)(Cl)Cl` (stereo not drawn), the activation in assay [1] is 11.6% (inactive); in assay [8] it was -0.781% (inactive); in [9] it was 0.0553% (inactive); in assay [10] it was 0.044% (inactive). Moreover, the Potency result in [2], in [5], in assay [18], in assay [19], in assay [6] and in assay [12] was “inactive” in each case. Besides, the Potency result in [15] was “inactive”. Also, the compound was classed as inactive in [17], in [20] and in [22]. Besides, the max response in assay [21] was -12.5%; in [11], -1.33% (inactive); in assay [13] it was -3.95% (inactive); in assay [14] it was -12.8% (inactive); in assay [16] it was 0.487% (inactive). In addition, the activity change % (negative = inhibition) in [7] is 7.52% (inactive).
`C#CC(C)(C)NC(=O)c1cc(Cl)cc(Cl)c1`: the activation in [1] is -9.44% (inactive); in [8] it was -3.76% (inactive); in assay [9], -1.42% (inactive); in assay [10], -1.14% (inactive). The Potency result in assay [2], in assay [19], in assay [23], in assay [6] and in assay [12] was “inactive” each time. The outcome in [17] and in assay [20] was inactive. The max response in [21] is -11.2%; in [24] it was -9.81% (inactive); in [13], 4.89% (inactive); in assay [14], 5.07% (inactive). In addition, the activity change % (negative = inhibition) in [7] is 3.53% (inactive).
Take `S=C([S-])NCCNC(=S)[S-].[Mn+2]`: the activation in [1] was -3.05% (inactive). Further, the Potency in [25] is 30.6 µM (active) and 27.3 µM (active); in [12] it was 61.1 µM (active).
As for `CN(C)C=O`, the Potency result in assay [26] was “inactive”. Moreover, the activation in [27] is -2.96% (inactive) and -2.36% (inactive) and -5.04% (inactive).
Consider `O=[N+]([O-])c1ccc(Oc2ccc(Cl)cc2Cl)cc1`, for which the activation was -3.5% (inactive) in assay [1], -0.909% (inactive) in [8], -1.65% (inactive) in assay [9] and 0.167% (inactive) in assay [10]. The result in assay [17] and in assay [20] was inactive. Moreover, the max response in [3] is -2.51%; in [21] it was -7.09%; in [24], 5.62% (inactive); in assay [11], 5% (inactive); in assay [13], -3.33% (inactive); in assay [14] it was -5.28% (inactive). Besides, in [16], the max response was 6.97% (inactive). In addition, the Potency entry in assay [4], in [5], in [18], in assay [19], in assay [6] and in assay [15] was “inactive” each time. The activity change % (negative = inhibition) in assay [7] was -8.47% (inactive). Also, in assay [25], the Potency is 48.6 µM (active).
